Measured values: PubChem BioAssay (NCI)
Several values for one entry are separate records, joined by “and”; a condition that tells them apart may be missing. Equal entries are not always repeated. The panel holds about 83,000 compounds, 20% with a hit somewhere; the sample as a whole holds those more often.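 Testing used 96-well plates and a 48-hour single-concentration exposure. Example: -40 means 40% of the starting cells died.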 Unmarked numbers belong to inactive results. Activity calls are given as the source filed them. Rule for the calls: active = growth percent below 10; inactive = the rest.

Tested on: MDA-MB-468 breast
Assay: NCI-60 one-dose screen, 48 h (100 = growth as untreated, 0 = no growth, -100 = all killed)
Details: 10 µM unless noted

| SMILES | growth |
| --- | --- |
| CCN(CC)CCOc1nc2ccccc2c2c1-c1ccc(OC)cc1C2=O | 14.3% |
| Cc1cc([N+](=O)[O-])ccc1NC(=O)c1ccc2c(c1)nc(-c1ccccc1)n2C1CCCCC1 | 100% |
| C=C(C)[C@@H]1CCC=C2CC[C@]3(C)[C@H](CC[C@@H]4[C@@]5(C)CCCNC(C)(C)[C@@H]5CC[C@]43C)[C@H]21 | -31.5% (active) |
| Cc1ccc(/C=C2\Oc3ccc(O)c(O)c3C2=O)cc1 | 58.3% |
| CC(C)=NNc1ccc([N+](=O)[O-])cc1[N+](=O)[O-] | 96% |
| O=C1OC(c2nc3ccccc3s2)=C/C1=C\c1ccc(O)cc1 | 114% |
| CNc1ccc(Nc2cccc(C)c2)c2c1C(=O)c1ccccc1C2=O | -13.1% (active) |
| COc1ccc2nc(Cl)cc(C)c2c1 | 94.1% and 91.3% |
| CC1=NC2=NN3C(=NN2C(c2ccccc2)=C1)N=NC(c1ccc(Br)cc1)=C3c1ccc(Br)cc1 | 105% |
| Cc1cc2nc3ccc(=[N+](C)C)cc-3sc2cc1N | -13.4% (active) and -40.6% (active) |
| Nc1ncnc2c1c(-c1ccc(Oc3ccccc3)cc1)nn2C[C@H]1SSC[C@@H]1O | -26.7% (active) |
| Cc1c2c(cc[n+]1Cc1ccc(F)cc1)c1ccc(OCc3cccc(F)c3)cc1n2Cc1cccc(F)c1 | -85.6% (active) |
| O=[N+]([O-])c1ccc2nc(N/N=C/c3ccc(O)cc3)sc2c1 | 64.2% |
| CCCCCCNC(=O)Nc1ncnc2c1ncn2-c1ccccc1 | 105% |
